# In all, about 370,000 compounds went through this assay and about 400 (0.11%) were called active. This is one part of a sample in which actives are shown more often than they occur. Unmarked numbers belong to inactive results.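 How the source made its calls: active means activation at 10 µM reaching about 35% in either raw or pattern-adjusted values (limit read from the data); inactive means the rest.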
# Biological target: Atrial natriuretic peptide receptor 2 (Homo sapiens) (UniProt P20594)
# Test: human GC-B receptor activators, primary screen, HEK293 GC-B cells, cGMP TR-FRET, EC30 CNP (AID 1920062)
# Conditions: at 10 µM, active compounds read high, 0% at EC30 CNP, 100% saturating CNP
# Atrial natriuretic peptide receptor 2 (Homo sapiens), sequence (P20594 whole entry, looked up): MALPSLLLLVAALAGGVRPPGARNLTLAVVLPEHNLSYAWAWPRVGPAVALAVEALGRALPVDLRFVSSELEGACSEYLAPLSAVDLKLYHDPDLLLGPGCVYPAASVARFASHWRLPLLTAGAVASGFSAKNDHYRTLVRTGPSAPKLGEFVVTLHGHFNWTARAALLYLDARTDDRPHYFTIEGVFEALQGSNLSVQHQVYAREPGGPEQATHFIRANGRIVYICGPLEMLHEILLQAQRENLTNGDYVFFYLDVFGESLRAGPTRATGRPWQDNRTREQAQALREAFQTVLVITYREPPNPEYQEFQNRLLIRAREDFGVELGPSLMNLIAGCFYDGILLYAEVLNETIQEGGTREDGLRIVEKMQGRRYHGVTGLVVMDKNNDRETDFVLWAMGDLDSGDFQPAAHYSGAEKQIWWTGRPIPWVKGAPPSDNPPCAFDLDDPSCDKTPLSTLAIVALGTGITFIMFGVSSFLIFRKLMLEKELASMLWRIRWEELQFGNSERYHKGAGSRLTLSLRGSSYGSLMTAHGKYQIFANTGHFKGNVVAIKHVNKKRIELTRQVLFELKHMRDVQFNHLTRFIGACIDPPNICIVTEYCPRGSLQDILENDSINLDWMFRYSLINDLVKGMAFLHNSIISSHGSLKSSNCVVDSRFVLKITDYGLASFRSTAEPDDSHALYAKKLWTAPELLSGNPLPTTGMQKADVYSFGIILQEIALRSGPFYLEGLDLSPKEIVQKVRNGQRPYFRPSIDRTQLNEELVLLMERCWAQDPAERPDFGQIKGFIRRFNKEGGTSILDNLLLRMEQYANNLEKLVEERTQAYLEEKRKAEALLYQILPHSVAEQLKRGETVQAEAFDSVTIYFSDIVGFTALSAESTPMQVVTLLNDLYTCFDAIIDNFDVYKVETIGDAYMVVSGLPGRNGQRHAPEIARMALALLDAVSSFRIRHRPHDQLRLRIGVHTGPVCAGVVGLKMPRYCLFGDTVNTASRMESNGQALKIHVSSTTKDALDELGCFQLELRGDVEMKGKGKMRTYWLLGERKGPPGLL
row,SMILES,activation
1,CC(=O)N1C(C)c2ccccc2C(C)(C)CC12CCCCC2 (stereo not given),1.32%
2,O=C(OCC(=O)N1CCCCCC1)c1cnc(Cl)c(Cl)c1,4.57%
3,CCOc1ccccc1N1CCN(C(=S)Nc2ccc(S(N)(=O)=O)cc2)CC1,0.9%
4,O=C(Nc1ccc(Br)cc1)c1cccc(NC(=O)C2C3CC4OC(=O)C2C4C3)c1 (stereo not given),-4.37%
5,COCCCN1C(=O)c2ccc(C(=O)OCC(=O)NCc3ccccc3OC)cc2C1=O,-7.6%
6,Nc1nnc(SCC(=O)NCC(=O)Nc2ccc(F)c(F)c2F)s1,-0.75%
7,COC(=O)[C@@]12CCCCC3=C1N(CCC3)C(=O)[C@H]2CC(=O)NCc1cccc2ccccc12,-3.99%
8,COCCn1c(CN2CCC(Cc3ccccc3)CC2)nc2c1c(=O)n(C)c(=O)n2C,-2.04%
9,CCOCCCNC(=O)C(NC(=O)c1ccc(=O)[nH]c1)c1ccc(Cl)cc1 (stereo not given),-0.69%
10,C[C@@H]1COc2cccc(N3CCCC3)c2S(=O)(=O)N1C,0.41%
11,CC1CN/C(=C\C(=O)c2ccc(Br)cc2)C(=O)N1 (stereo not given),-4.27%
12,CCCc1nn(C)c2c(=O)[nH]c(-c3cc(S(N)(=O)=O)ccc3OCC)nc12,55% (active)
13,C=C1C2C[C@H](O)C(C)(C)[C@@]2(O)[C@H](O)C[C@]23C[C@@](C)(O)[C@H](CC[C@H]12)[C@H]3O (stereo not given in full),5.08%
14,COC(=O)CCNC(=O)c1ccc2[nH]c(C)c(C)c2c1,2.4%
15,O=C(CCCCCCCC(=O)N1CCCCC1)N1CCCCC1,2.66%
16,CC(C)COC(=O)c1ccc(NC(=O)C2C3C=CC(C3)C2C(=O)O)cc1 (stereo not given),6.16%
17,COc1cccc(CC(=O)N2CCN(C(=O)C(=O)c3cccc(C(F)(F)F)c3)CC2)c1,0.51%
18,O=C(CC1CCCCC1)NCc1ccccc1,0.16%
19,Fc1cccc(Cc2c(-c3cccc(Cl)c3)nc3ccc(Br)cn23)c1,-1.56%
20,O=C(CSc1n[nH]c(=O)n1-c1ccccc1)Nc1ccccc1C(F)(F)F,-2.36%

row,SMILES,activation
1,O=c1c2ccccc2c(-c2ccc(Br)cc2)nn1Cc1ccccc1,0.94%
2,CC(=O)Nc1ccc(/C(C)=N/NC(=O)CN(c2ccccc2Br)S(C)(=O)=O)cc1,1.02%
3,CN(C)c1nc2n(c(=O)n1)CCO2,4.05%
4,CCN(CC)C(=O)Cn1cc(S(=O)(=O)CC(=O)NCc2ccc3c(c2)OCO3)c2ccccc21,2.01%
5,O=C1OCC2=C1C(c1ccccc1)CC(=O)N2c1cccc(F)c1 (stereo not given),3.79%
6,CCn1c(SCC(=O)NNC(=O)c2ccc(OC)cc2)nnc1C(C)C,1.41%
7,Cc1nc(C(F)(F)F)ccc1C(=O)N1CCC1(C)C(=O)NS(=O)(=O)c1ccc(F)cc1F (stereo not given),1.28%
8,C=CCn1c(=O)c(C(=O)NCc2ccc3c(c2)OCO3)c(O)c2ccccc21,5.25%
9,N#Cc1ccc(OCCN2C(=O)NC3(CCSC3)C2=O)cc1 (stereo not given),1.75%
10,CCOC(=O)N1CCN(C(=O)CN(C2CCCCC2)S(C)(=O)=O)CC1,6.88%
11,CCOc1c(Br)cc(/C=C2\C(=O)N(CCC#N)N=C2C)cc1OC,51.6% (active)
12,NC(=O)NC(=O)C(OC(=O)CCNS(=O)(=O)c1ccccc1)c1ccccc1 (stereo not given),0.79%
13,CN(CC(=O)Nc1ccccc1Cl)C(=O)COc1cccc2c1OC(C)(C)C2,-1.31%
14,COc1ccc(OC)c(Cc2cnc3nc(N)nc(N)c3c2C)c1,-1.38%
15,Cc1ccc(CN(N=Nc2nonc2N)c2nonc2N)c(C)c1,42.7% (active)
16,O=C(Nc1ccccc1Cl)NC1(C(=O)N2CCOCC2)CCCCC1,0.64%
17,Cc1ccccc1NC(=O)COC(=O)c1ccc(Sc2ncn[nH]2)c([N+](=O)[O-])c1,-1.97%
18,CS(=O)(=O)Nc1ccccc1N=C(c1ccccc1)c1ccccc1,4.92%
19,CC(=O)Nc1ccc(Nc2ncnc3c2nnn3Cc2ccccc2Cl)cc1,-5.33%
20,CC(=O)Nc1ccc(NC(=O)CSc2nnnn2-c2ccccc2F)cc1,-2.78%
